Six1-Eya2 inh = Six1/Eya2 interaction inhibition | AlphaScreen GST-Six1/His-Eya2 binding, biochemical; hits give low values | hit rate 0.56% among 360,000 | activity change, % (no concentration beside the values) | Q15475+O00167; in the data active = activity change below about -65%; inconclusive = mostly about -30% to -63%
Target sequence (O00167 whole entry, looked up): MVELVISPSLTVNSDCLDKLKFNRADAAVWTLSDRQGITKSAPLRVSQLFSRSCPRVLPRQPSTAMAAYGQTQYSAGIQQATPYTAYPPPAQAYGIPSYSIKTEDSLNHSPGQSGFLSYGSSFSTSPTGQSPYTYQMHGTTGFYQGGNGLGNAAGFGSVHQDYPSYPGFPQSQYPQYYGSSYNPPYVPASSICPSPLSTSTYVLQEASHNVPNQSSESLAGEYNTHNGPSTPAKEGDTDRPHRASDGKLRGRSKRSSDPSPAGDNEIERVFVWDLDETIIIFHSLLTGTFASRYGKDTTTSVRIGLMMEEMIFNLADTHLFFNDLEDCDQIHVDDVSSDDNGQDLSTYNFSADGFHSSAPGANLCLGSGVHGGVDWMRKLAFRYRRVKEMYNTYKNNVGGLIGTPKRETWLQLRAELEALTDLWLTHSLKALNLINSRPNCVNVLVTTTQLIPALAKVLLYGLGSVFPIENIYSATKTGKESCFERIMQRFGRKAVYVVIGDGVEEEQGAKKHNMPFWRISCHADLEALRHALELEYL
Target sequence (Q15475 whole entry, looked up): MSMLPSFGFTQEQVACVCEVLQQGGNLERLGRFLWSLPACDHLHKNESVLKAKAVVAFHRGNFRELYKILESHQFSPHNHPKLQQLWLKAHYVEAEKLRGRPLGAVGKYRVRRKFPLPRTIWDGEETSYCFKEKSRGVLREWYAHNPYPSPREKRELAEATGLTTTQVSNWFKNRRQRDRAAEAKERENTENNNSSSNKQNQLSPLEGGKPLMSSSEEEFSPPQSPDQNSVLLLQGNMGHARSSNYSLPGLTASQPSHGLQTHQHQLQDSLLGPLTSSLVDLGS
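Compounds are tested against tagged Six1 and Eya2 proteins bridged by glutathione donor and nickel acceptor beads; after a one-hour incubation at 37 °C without light, AlphaScreen emission is recorded.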
Gal4-VP16 FLuc = counter-screen for ROR gamma inhibitors: Gal4-VP16 reporter; Drosophila S2 Gal4-VP16 UAS-luciferase, luminescence, 20 h; Potency, µM (titrated, usually from 53.6 µM), usual class: inhibitors; hit rate 3.5% among 310,000; AID 2546;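 note: Gal4-VP16 expression switched on by copper sulfate through the metallothionein promoter; nearly all actives have a fitted effect of over 50% in size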
p53 reactivation = mutant p53 re-activation in reporter cells; H1299 p53-A138V BP100-luciferase reporter, luminescence, 24 h; Potency, µM (doses to about 92.2 µM), most hits filed as activators; hit rate 0.063% among 320,000; note: nearly all actives have a fitted effect of over 45% in size
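p53-null H1299 cells stably carrying temperature-sensitive p53-A138V and a BP100-luciferase reporter were pinned with compounds (4-point, 1:5 series) and held 24 hrs at 37 deg C. Luminescence was read 10 min after detection reagent.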
CtBP-E1A blk = blocks the CtBP interaction with E1A; AID 651724; activity change, % (no concentration beside the values); AlphaScreen GST-E1A/His-CtBP binding, 1536-well; hits give low values; hit rate 0.49% among 340,000; in the data active = activity change below about -65%; inconclusive = mostly about -30% to -63%
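In 5 uL wells, 23 nL compound meets equimolar GST-E1A and His-CtBP (5X stock 125 nM each) for 2 h, 37 °C. Beads (5X, 50 ug/mL) then 1 h, 37 °C, dark.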
RORg inh = ROR gamma (mouse) transcription inhibition. hit rate 5.4% among 310,000. P51450. Potency, µM (top dose mostly 53.6 µM), actives largely listed as inhibitors. Drosophila S2 Gal4-RORgamma UAS-luciferase reporter, 20 h. AID 2551; note: nearly all actives have a fitted effect of over 60% in size
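Schneider cells (Drosophila), stable Gal4 DBD–ROR gamma + UAS-luc; 1 hr cmpd preincubation; Cu2+ induction 700 uM final; 20 hr ambient; luminescence.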
Of the large screens only hits and unclear results are named; the others gave an inactive call. Compounds with a hit are over-represented: about 5.4% of the library has one in this group of screens. Unless noted, calls come from the whole dose curve; as a rule, active = well fitted curve in the direction sought with a large enough effect; inconclusive = small, poorly fitted or top-dose-only effect, or another doubt; inactive = no such curve, though single readings can be large; an effect the other way counts as inactive or inconclusive.

O=C(COc1ccccc1)N1N=C(c2cccnc2)CC1(O)C(F)(F)F (configuration not stated)	none
CCCCC(=O)O[C@@]1(C(=O)CO)C(C)CC2C3CCC4=CC(=O)C=C[C@@]4(C)[C@]3(F)C(O)C[C@]21C (some centres not stated)	none (no result: Six1-Eya2 inh, p53 reactivation, CtBP-E1A blk)
COc1ccc(C(O)c2cnc(C)n2Cc2ccccc2)cc1 (configuration not stated)	none (no result: Gal4-VP16 FLuc, p53 reactivation, RORg inh)
OCC(CO)(CO)N=Cc1cc(Br)ccc1O	none
S=c1[nH]nc(-c2ccc3ccccc3n2)n1-c1ccccc1Cl	none
Cc1ccc(/C=N/n2c(C3CCCCC3)n[nH]c2=S)cc1	Gal4-VP16 FLuc 7.08µM, RORg inh 2.51µM
O=C(N/N=C/c1cccc(F)c1)c1ccc(Cl)cc1	RORg inh inconclusive
Oc1ccc(Cl)cc1-c1cc(-c2ccco2)[nH]n1	Gal4-VP16 FLuc 13µM, RORg inh 3.5µM
COC(=O)[C@@H](NC(=O)O[C@H]1C(=O)c2cc(OC)ccc2O[C@@H]1c1ccc(OC)c(Br)c1)C(C)C	none (no result: Six1-Eya2 inh, p53 reactivation, CtBP-E1A blk)
Cc1ccc(C(C(=O)NC2CCCCC2)N(C(=O)c2csnn2)C2CC2)cc1 (configuration not stated)	none
CC(C)(C)c1cc(NCCCn2ccnc2)n2ncc(-c3ccccc3)c2n1	none
Cn1c(-c2c(N)n(C3CCCC3)c3nc4ccccc4nc23)nc2ccccc21	Gal4-VP16 FLuc 5.6µM, RORg inh 3.5µM
COc1ccc(NC(=S)NC(=O)CC(C)C)c(OC)c1	Gal4-VP16 FLuc inconclusive, RORg inh inconclusive
CC(Oc1ccccc1)C(=O)Nc1nc(-c2ccccn2)cs1 (configuration not stated)	Six1-Eya2 inh -68, CtBP-E1A blk -87 (no result: Gal4-VP16 FLuc, RORg inh)
COC(=O)c1ccc(C(=O)Nc2ccc3nc(-c4cccnc4)[nH]c3c2)cc1	none
COC(=O)c1ccc(C(=O)Nc2nnc(-c3cccnc3)o2)cc1	Gal4-VP16 FLuc 2.8µM, RORg inh 2.5µM (no result: Six1-Eya2 inh, CtBP-E1A blk)
COc1ccc(CNC(=O)C[C@H]2C[C@H](C(=O)N(C(C)C)C(C)C)[C@@]3(C)c4[nH]c5cc(-c6ccco6)ccc5c4CCN3C2=O)cc1OC	CtBP-E1A blk inconclusive (no result: Gal4-VP16 FLuc, RORg inh)
Cc1nnc(N/N=C/c2ccc([N+](=O)[O-])cc2)n1N	Six1-Eya2 inh -68, p53 reactivation inconclusive, CtBP-E1A blk inconclusive, RORg inh inconclusive
CCOC(=O)c1sc(NC(=O)c2cccc(S(=O)(=O)N3CCc4ccccc43)c2)c(C#N)c1C	Gal4-VP16 FLuc 5.6µM, RORg inh inconclusive
COc1ccc(-c2nnc(NC(=O)c3ccccc3C)o2)cc1	Gal4-VP16 FLuc 0.794µM, RORg inh 0.631µM
COc1ccc(Cl)cc1-c1n[nH]c(=S)n1Cc1ccccc1	Gal4-VP16 FLuc 5µM, RORg inh 5µM
Fc1ccc(NC(=S)Nc2cccnc2)cc1	none
COCCNc1nc(CSc2ccccc2)nc2sc(C)c(C)c12	Gal4-VP16 FLuc inconclusive, RORg inh 11µM
CC(C)c1ccc(C2NC(=S)NC3=C2C(=O)CC(C)(C)C3)cc1 (configuration not stated)	Gal4-VP16 FLuc inconclusive, RORg inh inconclusive
CS(=O)(=O)Nc1cccc(-c2nc(NCc3ccccc3)c3ccccc3n2)c1	none (no result: Six1-Eya2 inh, p53 reactivation, CtBP-E1A blk)
O=C(Nc1cccc(Cl)c1N1CCCCC1)c1ccc2c(c1)OCCO2	none
COC(=O)[C@@]1(Cc2ccccc2)[C@H]2c3cc(C(=O)N(C)C)n(Cc4ccc(O)c(OC)c4)c3C[C@H]2CN1C(=O)c1ccccc1	none (no result: Six1-Eya2 inh, p53 reactivation, CtBP-E1A blk)
Nc1[nH]n(-c2ccccc2)c(=O)c1N=Nc1ccc2c(c1)OCCO2	Six1-Eya2 inh -69, Gal4-VP16 FLuc inconclusive, RORg inh inconclusive
CCCCCN(C(=O)NC(=O)Nc1nncs1)S(C)(=O)=O	RORg inh 11µM
Cc1cc(/C=c2/sc3nc4ccccc4n3c2=O)c(C)n1-c1ccccn1	Gal4-VP16 FLuc 0.25µM, RORg inh 0.1µM
COc1ccc(N/C(C)=C/C(=O)c2ccccc2)cc1	Gal4-VP16 FLuc inconclusive
CC(Oc1cccc2cccnc12)C(=O)N/N=C/c1ccccc1 (configuration not stated)	none
CSc1ccccc1C(=O)NCc1ccccc1C	none
Cc1c(Cl)cccc1NC(=S)NCc1cccn1C	Gal4-VP16 FLuc 18µM, RORg inh 4.5µM
Cc1cccc(-n2c(=O)c3ccccc3n3c(=S)[nH]nc23)c1C	RORg inh inconclusive
CCOC(=O)c1sc(N2C(=O)C(O)=C(C(=O)c3ccco3)C2c2ccc([N+](=O)[O-])cc2)nc1C (configuration not stated)	none (no result: Gal4-VP16 FLuc, p53 reactivation, RORg inh)
CCn1c(-c2cccc(S(=O)(=O)N3CCCC3)c2)n[nH]c1=S	RORg inh inconclusive (no result: CtBP-E1A blk)
C=CCn1c(-c2ccncc2)n[nH]c1=S	RORg inh 10µM
Cc1nc2ccccc2cc1OCc1ccc(Cl)cc1	Gal4-VP16 FLuc 3.5µM, RORg inh inconclusive
COC(=O)[C@]12CCCCC=C1N(Cc1ccc(Cl)cc1Cl)C(=O)[C@H](CC(=O)N1CCOCC1)C2	none (no result: Gal4-VP16 FLuc, p53 reactivation, RORg inh)
C=CCn1c(CCc2cc(C(C)(C)C)c(O)c(C(C)(C)C)c2)n[nH]c1=S	Gal4-VP16 FLuc 7.9µM, RORg inh 2.5µM
FC(F)(F)c1nnc2c(Sc3ccccn3)nc3ccccc3n12	Gal4-VP16 FLuc 20µM, p53 reactivation inconclusive, RORg inh 10µM
COc1ccc(N)c2c1C(=O)c1ccccc1C2=O	CtBP-E1A blk inconclusive
Cc1ccc2nc(-c3ccccc3N)[nH]c2c1	RORg inh 10µM
CN(C)c1ccc(N=Nc2cccc(F)c2)cc1	Six1-Eya2 inh -78, Gal4-VP16 FLuc inconclusive, p53 reactivation inconclusive, CtBP-E1A blk -67, RORg inh inconclusive
Cc1cc(NC(=O)CCC(=O)N(c2ccc(F)cc2)C(C(=O)NC2CCCC2)c2ccc(C)o2)no1 (configuration not stated)	none (no result: CtBP-E1A blk)
C=CCN1c2ccccc2[C@]23C[C@@H](C(=O)OC)N(C(=O)c4cccs4)C2=NC(C(=O)OC)=C(C(=O)OC)[C@H]13	Gal4-VP16 FLuc inconclusive (no result: CtBP-E1A blk)

Compound activity (PubChem BioAssay)
